High-throughput results (PubChem)
Sampled rows, rich in hits. Any-hit rate of the full collection: about 12%.
BAZ2B block = blocks human BAZ2B. Q9UIF8. AlphaScreen BAZ2B-H3K14Ac peptide displacement. Potency, µM (top dose mostly 114 µM), usual class: inhibitors. 4.4% of 360,000 active. AID 504333; also: nearly all actives have a fitted effect of over 60% in size
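AlphaScreen displacement of biotin-H3(5-23)K14Ac peptide (50 nM final) from BAZ2B (50 nM final) in PBS pH 7.4, 0.01% Tween-20; complex preformed 30 min RT, then compounds (top 110 uM) 30 min RT, beads 20 min dark.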
PLK1 PBD block = blocks phosphopeptide binding to human PLK1 polo-box domain; P53350; Plk1 PBD binding of FITC phosphopeptide, fluorescence polarization; Potency, µM, most hits filed as inhibitors; 2.8% of 360,000 active; AID 720504; also: series mostly up to about 57 µM; nearly all actives have a fitted effect of over 65% in size
Target sequence (P53350 whole entry, looked up, the tested form may be a part): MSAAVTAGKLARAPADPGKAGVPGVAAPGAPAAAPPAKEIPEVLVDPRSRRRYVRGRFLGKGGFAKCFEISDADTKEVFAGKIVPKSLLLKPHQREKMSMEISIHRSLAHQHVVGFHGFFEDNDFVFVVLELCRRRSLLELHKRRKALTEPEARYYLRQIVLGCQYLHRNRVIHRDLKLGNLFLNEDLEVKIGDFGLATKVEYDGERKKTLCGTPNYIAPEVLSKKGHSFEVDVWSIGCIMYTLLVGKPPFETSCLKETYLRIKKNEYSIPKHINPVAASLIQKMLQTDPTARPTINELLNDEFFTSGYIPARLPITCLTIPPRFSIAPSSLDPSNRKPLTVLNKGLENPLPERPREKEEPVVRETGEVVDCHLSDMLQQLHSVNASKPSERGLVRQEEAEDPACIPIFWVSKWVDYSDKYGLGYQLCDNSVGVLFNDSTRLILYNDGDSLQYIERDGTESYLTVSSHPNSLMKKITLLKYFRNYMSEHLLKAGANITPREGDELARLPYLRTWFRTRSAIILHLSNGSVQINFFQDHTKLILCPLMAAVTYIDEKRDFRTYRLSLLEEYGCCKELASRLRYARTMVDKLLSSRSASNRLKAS
JMJD2A Tudor inh = inhibitors of human JMJD2A Tudor domain; O75164; AlphaScreen JMJD2A-Tudor / H3K4me3 peptide binding; Potency, µM (titrated, usually from 114 µM), actives largely listed as inhibitors; 4.4% of 390,000 active; AID 504339; also: nearly all actives have a fitted effect of over 50% in size
G9a block = inhibitors of human histone lysine methyltransferase G9a | 8.8% of 350,000 active | Q96KQ7 | G9a H3K9 monomethylation, AlphaScreen, 2 h | Potency, µM (doses to about 102 µM), most hits filed as inhibitors; also: nearly all actives have a fitted effect of over 75% in size
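G9a (20 nM) was preincubated 15 min with compound, then reacted 2 h at room temperature with 500 nM biotin-H3K9 peptide and 20 µM SAM. Monomethyl-H3K9 detected by AlphaScreen using anti-H3K9me1 antibody.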
Sfp inh = inhibitors of Bacillus subtilis Sfp phosphopantetheinyl transferase. Biochemical Sfp PPTase activity, qHTS. 3.5% of 310,000 active. Potency, µM, most hits filed as inhibitors. Q9F4F7;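 also: the enzyme is Sfp with the accession as filed and its product quenches rhodamine fluorescence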
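With Hepes-Na pH 7.6 buffer containing 10 mM MgCl2, Sfp (15 nM) modified BHQ-2-YbbR (12.5 uM) using rhodamine-CoA (5 uM). Two reads 30 minutes apart at 525/598 nm yielded each well's rate.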
HP1b binding inh = blocks HP1-beta chromodomain binding to methylated histone tails; AlphaScreen HP1-beta / biotin-H3K9me3 peptide binding; Potency, µM (titrated, usually from 114 µM), actives largely listed as inhibitors; 0.56% of 390,000 active; also: nearly all actives have a fitted effect of over 70% in size
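AlphaScreen: HP1-beta (50 nM) preformed 30 min with biotin-H3(1-18)K9me3 peptide (50 nM) in PBS pH 7.4, 0.01% Tween-20. Compound added for 30 min at RT, then streptavidin donor/nickel chelate acceptor beads (10 ug/mL) for 30 min.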
A number is an active result; [ ] = dose if it differs, or a comment. Calls follow the shape of the dose curve; as a rule, active = well fitted curve in the direction sought with a large enough effect; inconclusive = small, poorly fitted or top-dose-only effect, or another doubt; inactive = no such curve, though single readings can be large; an effect the other way counts as inactive or inconclusive.

Results for CC1(C)CC(=O)c2sc(NC(=O)c3ccc4ncsc4c3)nc2C1 ?
BAZ2B block: inactive; PLK1 PBD block: inactive; JMJD2A Tudor inh: inactive; G9a block: inconclusive; Sfp inh: 50.1µM; HP1b binding inh: inactive

What do the screens show for `Cc1ccc(CNC(=O)CS(=O)(=O)c2cn(CC(=O)N3CCOCC3)c3ccccc23)cc1`?
BAZ2B block: inactive; PLK1 PBD block: inactive; JMJD2A Tudor inh: inactive; G9a block: 25.1µM; Sfp inh: 39.8µM; HP1b binding inh: inactive

How did CC1(C(=O)NS(=O)(=O)c2cccc(Cl)c2)CCN1C(=O)CCc1ccccc1 (stereo not given) do in these assays?
PLK1 PBD block: inactive

What do the screens show for `COc1ccccc1CNc1ccc([N+](=O)[O-])cc1C`?
BAZ2B block: inconclusive; PLK1 PBD block: inconclusive; JMJD2A Tudor inh: inactive; Sfp inh: inactive; HP1b binding inh: inactive

Results for N#Cc1c(N)[nH]c(=S)c(C#N)c1-c1ccccc1 ?
PLK1 PBD block: inconclusive; JMJD2A Tudor inh: inconclusive; G9a block: 1.1µM; Sfp inh: 40µM; HP1b binding inh: inactive

Results for Cc1c(C)n(CCC#N)c2ccccc12 ?
BAZ2B block: inconclusive; PLK1 PBD block: inactive; JMJD2A Tudor inh: inconclusive; G9a block: inactive; Sfp inh: inactive; HP1b binding inh: inactive

What do the screens show for `Cc1ccc(CNC(=O)CSc2c3c(nc4ccc(Cl)cc24)CCCC3)o1`?
BAZ2B block: inactive; PLK1 PBD block: inactive; JMJD2A Tudor inh: inactive; G9a block: inactive; Sfp inh: 35.5µM; HP1b binding inh: inactive

Results for CCOC(=O)c1c(C)nn(-c2ccc(NC(=O)c3c(C)noc3C)cc2)c1C ?
BAZ2B block: inactive; PLK1 PBD block: inactive; JMJD2A Tudor inh: inactive; G9a block: 45µM; Sfp inh: inactive; HP1b binding inh: inactive

Results for CC[n+]1c(/C=C/c2ccc(N(C)C)cc2)ccc2ccccc21 ?
BAZ2B block: 40µM; PLK1 PBD block: inactive; JMJD2A Tudor inh: inconclusive; G9a block: 14µM; Sfp inh: inactive; HP1b binding inh: inconclusive

What do the screens show for `CN(C)c1ccc(C(c2ccc(N(C)C)cc2)c2ccc([N+](=O)[O-])cc2)cc1`?
BAZ2B block: 6.31µM; PLK1 PBD block: inactive; JMJD2A Tudor inh: 10µM; G9a block: 5.01µM; Sfp inh: inactive; HP1b binding inh: 8.91µM

What do the screens show for `COc1cc2ncc(C(=O)c3ccccc3)c(N3CCN(Cc4ccccc4)CC3)c2cc1OC`?
BAZ2B block: inconclusive; PLK1 PBD block: inactive; JMJD2A Tudor inh: 22µM; G9a block: 35µM; Sfp inh: inactive; HP1b binding inh: inconclusive

Results for CCOC(=O)C1C(=O)C(C(C)=O)C(=O)CC1CC(C)SCC (stereo not given) ?
BAZ2B block: inactive; PLK1 PBD block: inactive; JMJD2A Tudor inh: 89µM; G9a block: inconclusive; Sfp inh: inactive; HP1b binding inh: inactive

Results for Cc1nc(N)sc1C(=O)N/N=C/c1ccco1 ?
BAZ2B block: inactive; PLK1 PBD block: inactive; JMJD2A Tudor inh: inactive; G9a block: inactive; Sfp inh: inactive; HP1b binding inh: inactive

Results for COc1ccccc1CNC(=O)Nc1ccc2c(c1)N(C)C(=O)c1ccccc1S2 ?
BAZ2B block: inconclusive; JMJD2A Tudor inh: inactive; G9a block: inactive; HP1b binding inh: inconclusive

How did Cc1ccc(-c2nc3sc(C(N)=O)c(N)c3c3c2CCCC3)cc1 do in these assays?
BAZ2B block: inactive; PLK1 PBD block: inactive; JMJD2A Tudor inh: inactive; G9a block: inactive; Sfp inh: 39.8µM; HP1b binding inh: inactive

What do the screens show for `COc1cc(/C=C2\S/C(=N/S(=O)(=O)c3ccc(C)cc3)NC2=O)c([N+](=O)[O-])cc1OC`?
BAZ2B block: inactive; PLK1 PBD block: inactive; JMJD2A Tudor inh: inactive; G9a block: inconclusive; Sfp inh: inactive; HP1b binding inh: inactive

What do the screens show for `Cc1ccc(C)c(NC(=S)NC(NC(=O)N(C)C)C(Cl)(Cl)Cl)c1` (stereo not given)?
BAZ2B block: inactive; PLK1 PBD block: inactive; JMJD2A Tudor inh: inactive; G9a block: 4.5µM; Sfp inh: inactive; HP1b binding inh: inactive

Results for O=C(C1=C(O)C(=O)N(CCN2CCOCC2)C1c1ccc([N+](=O)[O-])cc1)c1cccs1 (stereo not given) ?
BAZ2B block: inactive; PLK1 PBD block: inactive; JMJD2A Tudor inh: 44.7µM; G9a block: inconclusive; Sfp inh: inactive; HP1b binding inh: inactive

What do the screens show for `C[C@H]1Cc2c(-c3ccccc3)nc3c(c2CO1)CN(C(=O)NCc1ccco1)CC3`?
Sfp inh: inactive
